PMC5540273 (PLoS ONE, 2017)

The compounds below were run on T1, RSK2(Kin.Dom.1-N-terminal). Details: concentration: 1 μM,replicates: in singlicate; n = 1.
T1 construct: gene RPS6KA3
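Also: KINOMEscan kinase panel screen.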

| SMILES | %Inh [%] |
| --- | --- |
| Cc1ccn2nc(-c3ccc(F)cc3)c(-c3ccncc3)c2c1.Cl [GW457859] | 0 |
| CS(=O)c1ccc(-c2coc3ccc(-c4n[nH]c(=O)o4)cc23)cc1 (stereo not shown) | 13 |
| C[C@@H](Oc1cc(-n2cnc3cc(-c4cnn(C)c4)ccc32)sc1C(N)=O)c1ccccc1Cl [GSK580432] | 60 |
| CN1CCN(CCCNc2nccc(-c3c(-c4ccc(F)cc4)nn4cc(C(N)=O)ccc34)n2)CC1 [GW622475] | 0 |
| C[C@@H](Oc1cc(-n2cnc3ccc(-c4ccncc4)cc32)sc1C(N)=O)c1ccccc1Cl [GSK483724] | 34 |
| CS(=O)(=O)c1cccc(CNc2nc(Nc3ccc4c(c3)[C@@H]3C[C@@H]4CNC3=O)ncc2C(F)(F)F)c1 | 84 |
| COc1cc(Nc2nccc(N3CCC(NC(=O)c4cccc(C#N)c4)C3)n2)cc(OC)c1OC (stereo not shown) [GSK1379751] | 0 |
| COc1cccc(OC)c1C(=O)Nc1cccc(-c2nn3ccccc3c2-c2ccnc(Nc3cccc(F)c3)n2)c1 [GSK361065] | 0 |
| O=C(NOCC1CC1)c1cc(Br)c(F)c(F)c1Nc1ccc(I)cc1Cl | 9 |
| CNC(=O)c1ccccc1Nc1nc(Nc2cccc(CS(C)(=O)=O)c2)ncc1C.O=CO [GSK1520489] | 99.9 |
| C[C@@H]1CNc2c(sc3ccc4nc(-c5ccc(O)cc5)ccc4c23)C(=O)N1 | 58 |
| O=C(Nc1cccc(Oc2ccc3nccn3n2)c1)Nc1cccc(C(F)(F)F)c1 | 8 |
| NC(=O)Nc1sc(-c2ccc(F)cc2)cc1C(N)=O [GW789449] | 68 |
| NC(=O)c1ccc(-c2cc3ncnc(SCC(=O)O)c3s2)cc1 | 1 |
| Cc1n[nH]c2cc(Nc3ccnc(Nc4cccc(CN5CCOCC5)c4)n3)ccc12 [GW682569] | 22 |
| O=c1[nH]cc(-c2ccc(O)cc2)c2sc(-c3ccncc3)cc12 [GSK1033723] | 0 |
| COC(=O)Nc1nc2cc(Oc3ccc(NC(=O)Nc4cc(C(F)(F)F)ccc4Cl)cc3)ccc2[nH]1.Cl [GW697465] | 0 |
| O=C1NCCc2[nH]c(-c3ccncc3)cc21 | 8 |
| Cl.Cl.NC[C@H](CC1CCCCC1)NC(=O)c1ccc(-c2ccnc3[nH]ccc23)s1 [GSK1581428] | 83 |

| SMILES | %Inh [%] |
| --- | --- |
| CC(=O)Nc1nc2cnc(Nc3cc(NC(=O)c4cccc(CC(C)(C)C#N)c4)ccc3C)nc2s1 | 0 |
| O=C(Nc1ccc(Oc2ccc3nc(NC(=O)C4CC4)cn3n2)c(F)c1)c1cccn(-c2ccccc2)c1=O | 0 |
| CC(=O)Nc1ccc(-c2cc3ncnc(SCC(=O)O)c3s2)cc1 | 0 |
| COC(=O)c1cccc(NC(=O)NC2CCN(c3ccnc(NCc4ccc(F)cc4)n3)CC2)c1 [GSK1379860] | 0 |
| COc1ccc(Nc2nccc(N3CCC(NC(=O)c4cccc(C#N)c4)C3)n2)cc1 (stereo not shown) [GSK1379730] | 0 |
| Cn1ccc2ncnc(Oc3ccc(NC(=O)Nc4cncc(C(F)(F)F)c4)c(Cl)c3)c21 | 0 |
| Cn1ccc2ncnc(Oc3ccc(NC(=O)Nc4cnn(C(C)(C)C)c4)c(Cl)c3)c21 | 11 |
| COc1cccc(C2=C(Nc3cccc(Cl)c3)C(=O)NC2=O)c1 [SB-341556] | 25 |
| Cn1ccc2ncnc(Oc3ccc(NC(=O)Nc4cccc(C(F)(F)F)c4)c(F)c3)c21 | 6 |
| CC(C(=O)NC1CCN(c2ccnc(Nc3ccc(F)cc3)n2)C1)c1ccc(Cl)cc1 (stereo not shown) [GSK1379713] | 0 |
| O=C(NCC1CC1)c1ccc(-c2cc(C(=O)NC3CC3)ccc2F)cc1 [GW810445] | 0 |
| Cc1cccc2c(-c3ccncc3)c(-c3ccc(F)cc3)nn12.Cl [GW461487] | 3 |
| c1ccc(Oc2ccc(Nc3ccnc4ccc(-c5ccccn5)cc34)cc2)cc1 [GW407034] | 7 |
| O=C(Nc1ccccc1)c1cccc(Oc2ccc3nccn3n2)c1 | 9 |
| Cc1ccc2c(-c3ccnc(Nc4ccc(C(F)(F)F)cc4)n3)cnn2n1 [GW819776] | 53 |
| CC(C)c1nc(-c2cccc(NS(=O)(=O)c3ccccc3)c2)c(-c2ccnc(Nc3ccc4c(c3)CN(C)CC4)n2)s1 [GSK1649598] | 10 |
| CN(c1ccccc1CNc1nc(Nc2ccc3c(c2)CC(=O)N3)ncc1C(F)(F)F)S(C)(=O)=O | 89 |
| CCn1c(-c2nonc2N)nc2cncc(Br)c21 [SB-738004] | 50 |
